Data on 18 molecules can be found in the supplement of paper PMC6953052.

Whole data set: some 1,700 compounds, median “fraction of GFP-LC3-positive cells (≥5 vesicles/cell)” near 0.43, cut for the highest 2% near 0.81. The list comes from a sample in which the highest values are over-represented; it also holds similar structures and randomly drawn compounds.

This test deals with CbCln3 Δex7/8/Δex7/8 GFP-LC3 cerebellar neuronal cells. Nature of the test: fraction of GFP-LC3-positive cells (≥5 vesicles/cell); higher = more autophagosome accumulation. The gist of the method: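 Compound (~50 nL in DMSO) was pin-transferred in duplicate onto wild-type or mutant CbCln3 cerebellar cells stably expressing GFP-LC3, seeded at 2 × 10^3/well in 384-well plates, for 24 h at 33 °C. After fixation in 3.2% PFA, three fields per well were imaged at 10×. The value reported is the duplicate average of the fraction of cells meeting a vesicle-count threshold, with CellProfiler counting GFP-LC3 vesicles per cell and out-of-focus images excluded. Cells met the threshold at 5 or more vesicles.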
For the molecule `CC(=O)OC(C)C[N+](C)(C)C.[Cl-]` (stereo not drawn) [Methacholine chloride], the “fraction of GFP-LC3-positive cells” value was found to be 0.309.
Take `CCCc1cc(=O)[nH]c(=S)[nH]1` [Propylthiouracil]: the “fraction of GFP-LC3-positive cells” value is 0.375.
Next, `O=C(O)/C=C/c1ccc(O)c(O)c1` [Caffeic acid]: 0.359.
With `COC(=O)/C=C/c1cc(O)ccc1O` the figure was 0.924; with `COc1ccc(C(=O)c2ccccc2)c(O)c1` [Oxybenzone], 0.465; with `CCC[C@@H]1C[C@@H](C(=O)N[C@@H](C2O[C@H](SC)[C@H](O)[C@@H](O)[C@H]2O)[C@H](C)Cl)N(C)C1.Cl` (stereo partly drawn) [Clindamycin hydrochloride], 0.462.
For the molecule `O=C1Nc2ccc([N+](=O)[O-])cc2C1=O` [5-Nitroisatin], the “fraction of GFP-LC3-positive cells” value came to 0.469.
On to `CCCCNc1cc(C(=O)O)cc(S(N)(=O)=O)c1Oc1ccccc1` [bumetanide], for which the “fraction of GFP-LC3-positive cells” value is 0.319.
In the case of `CCCCN(CCCC)CCC(O)c1cc2c(Cl)cc(Cl)cc2c2cc(C(F)(F)F)ccc12.Cl` (stereo not drawn) [Halofantrine hydrochloride], the “fraction of GFP-LC3-positive cells” value was 0.319.
With `CCCCC[C@H](O)/C=C/C=C\C=C\C=C\[C@@H](O)[C@@H](O)CCCC(=O)O` [Lipoxin A4] the figure was 0.498.
Turning to `OCC(O)CN1CCN(c2ccccc2)CC1` (racemic) [Dropropizine (R,S)], the “fraction of GFP-LC3-positive cells” value is 0.442.
With `Cl.OC(CCN1CCCCC1)(c1ccccc1)C1C[C@@H]2C=C[C@H]1C2` (stereo partly drawn) [Biperiden hydrochloride], the “fraction of GFP-LC3-positive cells” value is 0.447.
With `CC[N+](CC)(CC(=O)Nc1c(C)cccc1C)Cc1ccccc1.O=C([O-])c1ccccc1` [Denatonium benzoate] the figure was 0.424; with `Nc1ncnc2c1ncn2[C@@H]1O[C@@H]2COP(=O)(O)OC2C1O` (single isomer, unassigned; (-)) [(-)-Adenosine 3',5'-cyclic monophosphate], 0.271.
Next, `COCCOC(=O)C1=C(C)NC(C)=C(C(=O)OC(C)C)C1c1cccc([N+](=O)[O-])c1` (stereo not drawn) [Nimodipine]: 0.35.
Consider `Cl.N=C(N)NC(=O)c1nc(Cl)c(N)nc1N.O.O` [Amiloride hydrochloride dihydrate], for which the “fraction of GFP-LC3-positive cells” value was 0.398.
Next, `CC(=O)O[C@H]1C(=O)[C@@]2(C)C([C@H](OC(=O)c3ccccc3)[C@]3(O)C[C@H](OC(=O)[C@H](O)[C@@H](NC(=O)c4ccccc4)c4ccccc4)C(C)=C1C3(C)C)[C@]1(OC(C)=O)CO[C@@H]1C[C@@H]2O` (stereo partly drawn) [taxol =paclitaxel]: 0.89.
Take `CC(=O)O[C@H]1C(=O)[C@@]2(C)[C@H]([C@H](OC(=O)c3ccccc3)[C@]3(O)C[C@H](OC(=O)[C@H](O)[C@@H](NC(=O)c4ccccc4)c4ccccc4)C(C)=C1C3(C)C)[C@]1(OC(C)=O)CO[C@@H]1C[C@@H]2O` [Paclitaxel]: the “fraction of GFP-LC3-positive cells” value amounted to 0.843.
